# Source: PubChem BioAssay
# The source made the active and inactive calls. Rule as the data show it, unless noted: active = inhibition above about 80%; inactive = the rest.
# What was measured:
# [1] = RCMB18 cell growth, single agent and combined, cisplatin and BGB IC40 combos (AID 1671462); conditions: RCMB18 medulloblastoma cells, stronger effect = higher value;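 also: cells exposed to compound for four days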
# [2] = CRL1545 cell growth, single agent and combined, cisplatin and BGB IC20 combos (AID 1671464); conditions: CRL1545 osteosarcoma cells, stronger effect = higher value;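 also: cells exposed to compound for 96 hours before readout; 0% = vehicle DMSO and 100% = high DMSO killing control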
# [3] = growth inhibition, single agent or in combination, cell-based, chromothripsis tumors, cisplatin or BGB combos (AID 1671449); conditions: LFS_MB_P medulloblastoma cells;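 also: cells exposed for 96 hours; 0% = vehicle DMSO and 100% = killing by high DMSO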
# [4] = growth inhibition, single agent and combos, cell-based, chromothripsis tumors, cisplatin or BGB combos (AID 1671450); conditions: HDN33 neuroblastoma cells, stronger effect = higher value;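 also: cells exposed to compound for four days; 0% = vehicle DMSO and 100% = cell killing by high DMSO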
# [5] = growth inhibition, single agents and combos, ICB984, cell-based, cisplatin or BGB combos, synergistic combos for chromothripsis tumors (AID 1671451; call rule not given here;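 also: cells exposed for 96 hours before readout; 0% = vehicle DMSO and 100% = killing by high DMSO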); conditions: ICB984 medulloblastoma cells, drug combinations, stronger effect = higher value
# [6] = growth inhibition, single agents and combos, LFS_MB_1R, cell-based, cisplatin or BGB combos, synergistic combos for chromothripsis tumors (AID 1671452); conditions: LFS_MB_1R medulloblastoma cells, stronger effect = higher value;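 also: cells exposed for 96 hours before readout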
# [7] = growth inhibition, single agents and combos, HTB85, cell-based, BGB or cisplatin IC20 combos, synergistic combos for chromothripsis tumors (AID 1671453); conditions: HTB85 osteosarcoma cells, drug combinations, stronger effect = higher value;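 also: cells exposed for 96 hours before readout; 0% = vehicle DMSO and 100% = high DMSO killing control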
# [8] = growth inhibition, single agents and combos, CRL2098, cell-based, BGB or cisplatin IC20 combos, synergistic combos for chromothripsis tumors (AID 1671454); conditions: CRL2098 osteosarcoma cells, drug combinations, stronger effect = higher value;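 also: cells exposed for 96 h before readout; 0% = vehicle DMSO and 100% = killing by high DMSO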
# [9] = growth inhibition, single agents and combos, HD-MB03, cell-based, BGB or cisplatin IC20 combos, synergistic combos for chromothripsis tumors (AID 1671455; in the data active = inhibition above about 83%;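 also: 0% = vehicle DMSO and 100% = high DMSO as cytotoxic control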); conditions: HD-MB03 medulloblastoma cells, stronger effect = higher value
# [10] = growth inhibition, single agents and combos, UWB1.289, cell-based, BGB or cisplatin combos, synergistic combos for chromothripsis tumors (AID 1671456); conditions: UWB1.289 ovarian carcinoma cells, stronger effect = higher value;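 also: cells exposed to compound for four days; 0% = vehicle DMSO and 100% = killing by high DMSO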
# [11] = growth inhibition, single agents and combos, LFS_MB_2R, cell-based, cisplatin combos, synergistic combos for chromothripsis tumors (AID 1671457); conditions: LFS_MB_2R medulloblastoma cells, stronger effect = higher value;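 also: cells exposed to compound for four days before readout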
# [12] = growth inhibition, MDA-MB-436, cell-based, BGB or cisplatin combos, synergistic combos for chromothripsis tumors (AID 1671458; call rule not given here;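 also: cells exposed for 96 hours; 0% = vehicle DMSO and 100% = killing by high DMSO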); conditions: MDA-MB-436 breast carcinoma growth inhibition, drug combinations, stronger effect = higher value
# [13] = UWB1.289_BRCA1 ovarian cancer growth, cell-based, BGB or cisplatin combinations (AID 1671459); conditions: UWB1.289 BRCA1 ovarian carcinoma, drug combinations, stronger effect = higher value
# [14] = drug combination toxicity in non-malignant astrocytes – cell-based, BGB or cisplatin IC20 combos, cytotoxicity control for chromothriptic childhood tumor combination screen (AID 1671460); conditions: Human astrocytes, viability inhibition, drug combinations, at 0.5 µM, stronger effect = higher value;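 also: cells exposed to compounds for 96 hours before viability readout; 0% = vehicle and 100% = killing control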
# [15] = BT084 cell growth, single and combined drugs, ICGC_MB145, cisplatin and BGB IC40 combos (AID 1671461); conditions: BT084 medulloblastoma cells, drug combinations, stronger effect = higher value;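 also: cells exposed to drugs for 96 hours; 0% = vehicle DMSO and 100% = high DMSO full killing control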
# [16] = measured here: BGB IC40 combination, at 0.05 µM
# [17] = measured here: combination with cisplatin, at 0.5 µM
# [18] = measured here: with BGB IC20 combination, at 0.5 µM
# [19] = measured here: with cisplatin IC20 combination, at 0.5 µM
# [20] = measured here: combination with BGB IC40, at 0.05 µM
# [21] = measured here: combination with cisplatin, at 5 µM
smiles,measurement,setting,value
Nc1nc(NC2CC2)cc(-c2cccc(Cl)c2Cl)n1,inhibition,[1]; [16],-3.5%
same,inhibition,[1]; [17],-22.4%
same,inhibition,"[1]; single agent, at 5 µM",-28.4%
same,inhibition,[2]; at 0.5 µM,-36.8% (inactive)
same,inhibition,[2]; [18],-16.7%
same,inhibition,[2]; [19],-46.8%
same,inhibition,"[2]; single agent, at 0.05 µM",-25%
same,inhibition,"[2]; single agent, at 5 µM",-32.6%
COc1cccc2c1C(=O)c1c(O)c3c(c(O)c1C2=O)CC(O)(C(C)=O)CC3OC1CC(N)C(O)C(C)O1 (stereo unspecified),inhibition,"[3]; at 0.5 µM, stronger effect = higher value",-31.5% (inactive)
same,inhibition,"[3]; measured here: combination with BGB IC20, at 0.005 µM",15.7%
same,inhibition,"[3]; measured here: combination with BGB IC40, at 0.005 µM",-20.1%
same,inhibition,[3]; [20],0.2%
same,inhibition,"[3]; measured here: combination with cisplatin, at 0.5 µM, stronger effect = higher value",-39.6%
same,inhibition,"[3]; measured here: combination with cisplatin, at 5 µM, stronger effect = higher value",121%
same,inhibition,"[4]; BGB combo, at 5 µM",99.8%
same,inhibition,[4]; at 0.5 µM,99.4% (active)
same,inhibition,"[4]; cisplatin combo, at 5 µM",99.9%
same,inhibition,[4]; [18],98.9%
same,inhibition,[4]; [19],99.7%
same,inhibition,"[4]; single agent, at 5 µM",99.9%
same,inhibition,"[5]; BGB IC20 combo, at 0.005 µM",97.7%
same,inhibition,"[5]; BGB IC40 combo, at 0.005 µM",98%
same,inhibition,"[5]; BGB IC40 combo, at 0.05 µM",102%
same,inhibition,[5]; at 0.5 µM,-13% (inactive)
same,inhibition,"[5]; cisplatin combo, at 0.05 µM",102%
same,inhibition,"[5]; cisplatin combo, at 0.5 µM",-18.7%
same,inhibition,"[5]; cisplatin combo, at 5 µM",7.68%
same,inhibition,"[5]; measured here: 5 uM single agent, at 5 µM",8.05%
same,inhibition,[6]; at 0.5 µM,101% (active)
same,inhibition,[6]; [20],85%
same,inhibition,[6]; [17],101%
same,inhibition,[6]; [21],104%
same,inhibition,[7]; at 0.5 µM,99.2% (active)
same,inhibition,"[7]; measured here: with BGB IC20, at 0.5 µM",98.8%
same,inhibition,"[7]; measured here: with BGB IC20, at 5 µM",99.9%
same,inhibition,"[7]; measured here: with cisplatin IC20, at 0.5 µM",99.3%
same,inhibition,"[7]; measured here: with cisplatin IC20, at 5 µM",100%
same,inhibition,"[7]; single agent, at 5 µM",99.9%
same,inhibition,[8]; at 0.5 µM,99.4% (active)
same,inhibition,"[8]; measured here: combination with BGB at IC20, at 0.5 µM",98.9%
same,inhibition,"[8]; measured here: combination with cisplatin at IC20, at 0.5 µM",99.6%
same,inhibition,[9]; at 0.5 µM,97.2% (active)
same,inhibition,"[9]; measured here: combo with BGB at IC20, at 0.5 µM",95.8%
same,inhibition,"[9]; measured here: combo with cisplatin at IC20, at 0.5 µM",97.5%
same,inhibition,[10]; at 0.5 µM,72.4% (inactive)
same,inhibition,"[10]; measured here: inhibition with BGB combination, at 0.05 µM",38.4%
same,inhibition,"[10]; measured here: inhibition with cisplatin combination, at 0.05 µM",35.7%
same,inhibition,[11]; at 0.5 µM,86.9% (active)
same,inhibition,[11]; [17],95.6%
same,inhibition,[11]; [21],112%
same,inhibition,[12]; at 0.5 µM,87.4% (active)
same,inhibition,"[12]; measured here: BGB combination, at 0.5 µM",85.1%
same,inhibition,"[12]; measured here: BGB combination, at 5 µM",89.2%
same,inhibition,"[12]; measured here: cisplatin combination, at 0.5 µM",91.5%
same,inhibition,"[12]; measured here: cisplatin combination, at 5 µM",95.1%
same,inhibition,"[13]; BGB combination, concentration series, at 5 µM",104%
same,inhibition,[13]; at 0.5 µM,80.6% (active)
same,inhibition,"[13]; cisplatin combination, concentration series, at 5 µM",98.3%
same,inhibition,[14],93.3% (active)
same,inhibition,[14]; measured here: combo with BGB IC20,88.3%
same,inhibition,[14]; measured here: combo with cisplatin IC20,93.9%
same,inhibition,[15]; at 0.5 µM,40.4% (inactive)
same,inhibition,"[15]; cisplatin combination, at 0.5 µM",18.1%
same,inhibition,"[15]; cisplatin combination, at 5 µM",88%
same,inhibition,"[15]; measured here: BGB IC40 combination 0.05 uM, at 0.05 µM",-6.7%
same,inhibition,"[15]; single agent, at 5 µM",88.2%
same,inhibition,[1]; at 0.5 µM,79% (inactive)
same,inhibition,"[1]; cisplatin combo, at 5 µM",90.7%
same,inhibition,[1]; [16],13.9%
same,inhibition,[1]; [17],77.7%
same,inhibition,"[1]; single agent, at 5 µM",94.7%
same,inhibition,[2]; at 0.5 µM,99.5% (active)
same,inhibition,[2]; [18],99.1%
same,inhibition,[2]; [19],99.7%
same,inhibition,"[2]; single agent, at 0.05 µM",98.4%
same,inhibition,"[2]; single agent, at 5 µM",100%
